Assay results reported in the supplement of paper PMC6897291.

Legend:
[1] = test system: U-2932; test: growth inhibition by drug alone (1 - RLU/untreated control) (fraction); higher = stronger inhibition; details: 177Lu-lilotomab satetraxetan 0 ug/ml
How it was run: (§1)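 RIVA or U-2932 cells, untreated or pretreated 18 h with a radiolabelled anti-CD37 antibody conjugate (~600 MBq/mg; 0.5 µg/ml RIVA, 1 µg/ml U-2932), were washed and seeded at 3,000 cells/well on plates pre-printed with the Selleck Cambridge Cancer Compound library. Doses were 10/100 nM (RIVA) or 10/1,000 nM (U-2932). RealTime-Glo luminescence was read daily from day 3 after 1 h at 37°C. Growth inhibition is 1 − RLU/mean of 48 untreated no-drug wells per plate.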

[2] = test system: U-2932; test: growth inhibition by drug plus 177Lu-lilotomab satetraxetan (1 - RLU/untreated control) (fraction); higher = stronger inhibition; details: 177Lu-lilotomab satetraxetan 1 ug/ml
How it was run: as §1

[3] = test system: RIVA; test: as above; details: 177Lu-lilotomab satetraxetan 0.5 ug/ml
How it was run: as §1

[4] = test system: RIVA; test: growth inhibition by drug alone (1 - RLU/untreated control) (fraction); higher = stronger inhibition; details: 177Lu-lilotomab satetraxetan 0 ug/ml
How it was run: as §1

SMILES	growth inhibition by drug alone ([1]; 10 nM, time (day): 3)	growth inhibition by drug alone ([1]; 10 nM, time (day): 4)	growth inhibition by drug alone ([1]; 10 nM, time (day): 5)	growth inhibition by drug alone ([1]; 10 nM, time (day): 6)	growth inhibition by drug alone ([1]; 1000 nM, time (day): 3)	growth inhibition by drug alone ([1]; 1000 nM, time (day): 4)	growth inhibition by drug alone ([1]; 1000 nM, time (day): 5)	growth inhibition by drug alone ([1]; 1000 nM, time (day): 6)	growth inhibition by drug plus 177Lu-lilotomab satetraxetan ([2]; 10 nM, time (day): 3)	growth inhibition by drug plus 177Lu-lilotomab satetraxetan ([2]; 10 nM, time (day): 4)	growth inhibition by drug plus 177Lu-lilotomab satetraxetan ([2]; 10 nM, time (day): 5)	growth inhibition by drug plus 177Lu-lilotomab satetraxetan ([2]; 10 nM, time (day): 6)	growth inhibition by drug plus 177Lu-lilotomab satetraxetan ([2]; 1000 nM, time (day): 3)	growth inhibition by drug plus 177Lu-lilotomab satetraxetan ([2]; 1000 nM, time (day): 4)	growth inhibition by drug plus 177Lu-lilotomab satetraxetan ([2]; 1000 nM, time (day): 5)	growth inhibition by drug plus 177Lu-lilotomab satetraxetan ([2]; 1000 nM, time (day): 6)	growth inhibition by drug plus 177Lu-lilotomab satetraxetan ([3]; 10 nM, time (day): 3)	growth inhibition by drug plus 177Lu-lilotomab satetraxetan ([3]; 10 nM, time (day): 4)	growth inhibition by drug plus 177Lu-lilotomab satetraxetan ([3]; 10 nM, time (day): 5)	growth inhibition by drug plus 177Lu-lilotomab satetraxetan ([3]; 10 nM, time (day): 6)	growth inhibition by drug plus 177Lu-lilotomab satetraxetan ([3]; 100 nM, time (day): 3)	growth inhibition by drug plus 177Lu-lilotomab satetraxetan ([3]; 100 nM, time (day): 4)	growth inhibition by drug plus 177Lu-lilotomab satetraxetan ([3]; 100 nM, time (day): 5)	growth inhibition by drug plus 177Lu-lilotomab satetraxetan ([3]; 100 nM, time (day): 6)	growth inhibition by drug alone ([4]; 10 nM, time (day): 3)	growth inhibition by drug alone ([4]; 10 nM, time (day): 4)	growth inhibition by drug alone ([4]; 10 nM, time (day): 5)	growth inhibition by drug alone ([4]; 10 nM, time (day): 6)	growth inhibition by drug alone ([4]; 100 nM, time (day): 3)	growth inhibition by drug alone ([4]; 100 nM, time (day): 4)	growth inhibition by drug alone ([4]; 100 nM, time (day): 5)	growth inhibition by drug alone ([4]; 100 nM, time (day): 6)
O=C(NCCCNc1nc(Nc2cccc(NC(=O)N3CCCC3)c2)ncc1I)c1cccs1	0.201	0.14	0.0194	0.047	0.0736	0.137	0.35	0.462	0.198	0.238	0.304	0.353	0.223	0.302	0.491	0.618	0.795	0.787	0.812	0.838	0.547	0.558	0.603	0.64								
CN(C)CCCCSC(=N)N	0.0803	0.0562	-0.0181	-0.016	-0.0315	0.00953	-0.0703	-0.245	0.0342	0.0372	0.0384	0.0444	-0.0939	0.0263	-0.0236	-0.0661	0.357	0.498	0.532	0.544	0.259	0.415	0.415	0.398	-0.0402	-0.0677	-0.106	-0.316	-0.0334	-0.0664	-0.0858	-0.22
CN(C)c1ccccc1CN1CCCN(Cc2ccccc2N(C)C)C1c1ccncc1	0.0601	0.0484	-0.0775	-0.0436	-0.0515	0.0164	-0.0723	-0.322	-0.0506	-0.00857	0.0315	0.0251	-0.133	-0.00158	-0.031	-0.0122	0.403	0.514	0.537	0.54	0.416	0.506	0.504	0.487								
Cc1ccc(C(=O)N(CCCN)[C@@H](c2oc3cc(Cl)ccc3c(=O)c2Cc2ccccc2)C(C)C)cc1	0.962	0.968	0.974	0.977	0.962	0.97	0.976	0.98	0.964	0.974	0.981	0.984	0.968	0.976	0.982	0.985	0.963	0.976	0.981	0.985	0.953	0.973	0.979	0.981	0.945	0.955	0.965	0.967	0.918	0.938	0.95	0.957
NC(=O)c1ccc(-c2nc(-c3ccccn3)c(-c3ccc4c(c3)OCO4)[nH]2)cc1	0.107	0.0821	-0.071	-0.0929	0.0294	0.069	-0.0548	-0.0669	0.0841	0.129	0.164	0.198	0.0479	0.102	0.125	0.211	0.633	0.64	0.642	0.63	0.438	0.521	0.528	0.52								
